Measurements reported in PubChem BioAssay AID1159580 (chemical genetic matrix, 2015).
The campaign covered roughly 5,500 compounds. About 2,000 (36%) were called active. Another 18% or so got no clear call; they are omitted. The list shows a part of the results. A number with no mark means an inactive call. No stated cut-off is given here; in the data, active means normalized growth mostly below about 0.91 (no sharp cut-off); inconclusive means no clear call, values can overlap the other calls; inactive means mostly above about 0.92.

Assay: chemical genetic growth profiling, strain panel (AID 1159580);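 further: tested at 20 µM; growth read once vehicle control cultures reached saturation at 30 °C; 1 = growth at the plate median or of vehicle wells; lower values mean less growth of the strain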
Conditions: growth OD
[1] = S. cerevisiae deletion strains, locus YDL101C, strain DUN1, hits give low values
[2] = S. cerevisiae deletion strains, locus YHR030C, strain SLT2, hits give low values

`COC(=O)c1ccc(Cl)cc1N(Cc1ccccc1)S(C)(=O)=O` showed a normalized growth (S. cerevisiae deletion strains, locus YAL013W, strain DEP1, hits give low values) of 1.01, a normalized growth (S. cerevisiae deletion strains, locus YBR229C, strain ROT2, hits give low values) of 1.02 and a normalized growth [1] of 0.998. It also gave a normalized growth (S. cerevisiae deletion strains, locus YDL134C, strain PPH21, hits give low values) of 1, a normalized growth (S. cerevisiae deletion strains, locus YDR150W, strain NUM1, hits give low values) of 0.934 and a normalized growth (S. cerevisiae deletion strains, locus YEL061C, strain CIN8, hits give low values) of 1. For the same compound, the normalized growth (S. cerevisiae deletion strains, locus YGR078C, strain PAC10, hits give low values) was 0.992, the normalized growth (S. cerevisiae deletion strains, locus YGR229C, strain SMI1, hits give low values) was 0.999 and the normalized growth [2] was 1.11. It also gave a normalized growth (S. cerevisiae deletion strains, locus YHR087W, strain rtc3, hits give low values) of 1, a normalized growth (S. cerevisiae deletion strains, locus YJL187C, strain SWE1, hits give low values) of 1 and a normalized growth (S. cerevisiae deletion strains, locus YJR075W, strain HOC1, hits give low values) of 0.968. The normalized growth (S. cerevisiae deletion strains, locus YLR039C, strain RIC1, hits give low values) was 1.03, the normalized growth (S. cerevisiae deletion strains, locus YLR058C, strain SHM2 (second series), hits give low values) was 1.01 and the normalized growth (S. cerevisiae deletion strains, locus YLR085C, strain ARP6, hits give low values) was 1.05. It also gave a normalized growth (S. cerevisiae deletion strains, locus YLR262C, strain YPT6, hits give low values) of 1, a normalized growth (S. cerevisiae deletion strains, locus YML094W, strain GIM5, hits give low values) of 1.02 and a normalized growth (S. cerevisiae deletion strains, locus YMR219W, strain ESC1, hits give low values) of 1. The normalized growth (S. cerevisiae deletion strains, locus YMR263W, strain SAP30, hits give low values) was 0.929, the normalized growth (S. cerevisiae deletion strains, locus YNL128W, strain TEP1, hits give low values) was 1.02 and the normalized growth (S. cerevisiae deletion strains, locus YNL153C, strain GIM3, hits give low values) was 1. The normalized growth (S. cerevisiae deletion strains, locus YNL298W, strain CLA4 (second series), hits give low values) was 1.04, the normalized growth (S. cerevisiae deletion strains, locus YNL322C, strain KRE1, hits give low values) was 0.985 and the normalized growth (S. cerevisiae deletion strains, locus YNR030W, strain Alg12, hits give low values) was 1.02. The normalized growth (S. cerevisiae deletion strains, locus YOL006C, strain TOP1, hits give low values) was 1.14, the normalized growth (S. cerevisiae deletion strains, locus YPL055C, strain LGE1, hits give low values) was 0.923 and the normalized growth (S. cerevisiae deletion strains, locus YPL241C, strain CIN2, hits give low values) was 1.03. The normalized growth (S. cerevisiae deletion strains, locus YPR135W, strain CTF4, hits give low values) was 1.17 and the normalized growth (S. cerevisiae strains, strain wild type, hits give low values) was 1.03.
For `CN(C(=O)N(C)c1ccc(Cl)cc1C(=O)c1ccccc1Cl)c1ccc(Cl)cc1C(=O)c1ccccc1Cl`, the normalized growth (S. cerevisiae deletion strains, locus YAR019C, strain CDC15, hits give low values) was 0.84 (active), the normalized growth (S. cerevisiae deletion strains, locus YBL105C, strain PKC1, hits give low values) was 0.85 (active) and the normalized growth (S. cerevisiae deletion strains, locus YBR135W, strain CKS1, hits give low values) was 0.85 (active). The normalized growth (S. cerevisiae deletion strains, locus YBR136W, strain MEC1, hits give low values) was 0.832 (active), the normalized growth (S. cerevisiae deletion strains, locus YBR160W, strain CDC28, hits give low values) was 0.853 (active) and the normalized growth (S. cerevisiae deletion strains, locus YDL017W, strain CDC7, hits give low values) was 0.851 (active). The normalized growth (S. cerevisiae deletion strains, locus YDL028C, strain MPS1, hits give low values) was 0.835 (active), the normalized growth [1] was 0.847 (active) and the normalized growth (S. cerevisiae deletion strains, locus YDL108W, strain KIN28, hits give low values) was 0.831 (active). For the same compound, the normalized growth (S. cerevisiae deletion strains, locus YDL132W, strain cdc53, hits give low values) was 0.853 (active), the normalized growth (S. cerevisiae deletion strains, locus YDL214C, strain PRR2, hits give low values) was 0.471 (active) and the normalized growth (S. cerevisiae deletion strains, locus YDR052C, strain DBF4, hits give low values) was 0.855 (active). The normalized growth (S. cerevisiae deletion strains, locus YDR054C, strain cdc34, hits give low values) was 0.805 (active), the normalized growth (S. cerevisiae deletion strains, locus YDR226W, strain ADK1, hits give low values) was 0.86 (active) and the normalized growth (S. cerevisiae deletion strains, locus YDR477W, strain SNF1, hits give low values) was 0.467 (active). The normalized growth (S. cerevisiae deletion strains, locus YER123W, strain YCK3, hits give low values) was 0.388 (active), the normalized growth (S. cerevisiae deletion strains, locus YER133W, strain GLC7, hits give low values) was 0.447 (active) and the normalized growth (S. cerevisiae deletion strains, locus YFL009W, strain cdc4, hits give low values) was 0.848 (active). The normalized growth (S. cerevisiae deletion strains, locus YFL029C, strain CAK1, hits give low values) was 0.828 (active), the normalized growth (S. cerevisiae deletion strains, locus YFR003C, strain YPI1, hits give low values) was 0.85 (active) and the normalized growth (S. cerevisiae deletion strains, locus YFR019W, strain FAB1, hits give low values) was 0.577 (active). For the same compound, the normalized growth (S. cerevisiae deletion strains, locus YFR028C, strain CDC14, hits give low values) was 0.841 (active), the normalized growth (S. cerevisiae deletion strains, locus YGR040W, strain KSS1, hits give low values) was 0.462 (active) and the normalized growth (S. cerevisiae deletion strains, locus YGR052W, strain FMP48, hits give low values) was 0.46 (active). For the same compound, the normalized growth (S. cerevisiae deletion strains, locus YGR092W, strain DBF2, hits give low values) was 0.242 (active), the normalized growth [2] was 0.49 (active) and the normalized growth (S. cerevisiae deletion strains, locus YHR079C, strain IRE1, hits give low values) was 0.463 (active). The normalized growth (S. cerevisiae deletion strains, locus YHR082C, strain KSP1, hits give low values) was 0.492 (active), the normalized growth (S. cerevisiae deletion strains, locus YHR205W, strain SCH9, hits give low values) was 0.716 and the normalized growth (S. cerevisiae deletion strains, locus YIL147C, strain SLN1, hits give low values) was 0.826 (active). The normalized growth (S. cerevisiae deletion strains, locus YJL095W, strain BCK1, hits give low values) was 0.417 (active), the normalized growth (S. cerevisiae deletion strains, locus YJL128C, strain PBS2, hits give low values) was 0.867 and the normalized growth (S. cerevisiae deletion strains, locus YJL157C, strain FAR1, hits give low values) was 0.51 (active). For the same compound, the normalized growth (S. cerevisiae deletion strains, locus YJR016C, strain ILV3, hits give low values) was 0.883 (active), the normalized growth (S. cerevisiae deletion strains, locus YJR066W, strain TOR1 (second series), hits give low values) was 0.518 (active) and the normalized growth (S. cerevisiae deletion strains, locus YJR066W, strain TOR1, hits give low values) was 0.381 (active). For the same compound, the normalized growth (S. cerevisiae deletion strains, locus YKL048C, strain ELM1, hits give low values) was 0.605 (active), the normalized growth (S. cerevisiae deletion strains, locus YKL067W, strain YNK1, hits give low values) was 0.525 (active) and the normalized growth (S. cerevisiae deletion strains, locus YKL101W, strain HSL1, hits give low values) was 0.524 (active). For the same compound, the normalized growth (S. cerevisiae deletion strains, locus YKL193C, strain SDS22, hits give low values) was 0.832 (active), the normalized growth (S. cerevisiae deletion strains, locus YKL203C, strain TOR2, hits give low values) was 0.457 (active) and the normalized growth (S. cerevisiae deletion strains, locus YLR113W, strain HOG1, hits give low values) was 0.447 (active). For the same compound, the normalized growth (S. cerevisiae deletion strains, locus YLR133W, strain CKI1, hits give low values) was 0.582 (active), the normalized growth (S. cerevisiae deletion strains, locus YLR403W, strain SFP1, hits give low values) was 0.592 (active) and the normalized growth (S. cerevisiae deletion strains, locus YML070W, strain DAK1, hits give low values) was 0.446 (active). For the same compound, the normalized growth (S. cerevisiae deletion strains, locus YMR001C, strain CDC5, hits give low values) was 0.838 (active), the normalized growth (S. cerevisiae deletion strains, locus YMR205C, strain PFK2 (second series), hits give low values) was 0.549 (active) and the normalized growth (S. cerevisiae deletion strains, locus YMR277W, strain FCP1, hits give low values) was 0.825 (active). The normalized growth (S. cerevisiae deletion strains, locus YNL006W, strain LST8, hits give low values) was 0.855 (active), the normalized growth (S. cerevisiae deletion strains, locus YNL020C, strain ARK1, hits give low values) was 0.527 (active) and the normalized growth (S. cerevisiae deletion strains, locus YNL161W, strain CBK1, hits give low values) was 0.852 (active). The normalized growth (S. cerevisiae deletion strains, locus YNL183C, strain NPR1, hits give low values) was 0.412 (active), the normalized growth (S. cerevisiae deletion strains, locus YNL207W, strain RIO2, hits give low values) was 0.825 (active) and the normalized growth (S. cerevisiae deletion strains, locus YNL222W, strain SSU72, hits give low values) was 0.846 (active). The normalized growth (S. cerevisiae deletion strains, locus YNL307C, strain MCK1 (second series), hits give low values) was 0.412 (active), the normalized growth (S. cerevisiae deletion strains, locus YOL078W, strain AVO1, hits give low values) was 0.845 (active) and the normalized growth (S. cerevisiae deletion strains, locus YOL136C, strain PFK27, hits give low values) was 0.51 (active). The normalized growth (S. cerevisiae deletion strains, locus YOR061W, strain CKA2, hits give low values) was 0.477 (active), the normalized growth (S. cerevisiae deletion strains, locus YOR119C, strain RIO1, hits give low values) was 0.483 (active) and the normalized growth (S. cerevisiae deletion strains, locus YOR231W, strain MKK1, hits give low values) was 0.455 (active). The normalized growth (S. cerevisiae deletion strains, locus YOR329C, strain SCD5, hits give low values) was 0.846 (active), the normalized growth (S. cerevisiae deletion strains, locus YPL031C, strain PHO85, hits give low values) was 0.441 (active) and the normalized growth (S. cerevisiae deletion strains, locus YPL153C, strain RAD53, hits give low values) was 0.369 (active). The normalized growth (S. cerevisiae deletion strains, locus YPL204W, strain HRR25, hits give low values) was 0.487 (active), the normalized growth (S. cerevisiae deletion strains, locus YPL209C, strain IPL1, hits give low values) was 0.855 (active) and the normalized growth (S. cerevisiae deletion strains, locus YPL256C, strain CLN2, hits give low values) was 0.508 (active). The normalized growth (S. cerevisiae deletion strains, locus YPR025C, strain CCL1, hits give low values) was 0.856 (active), the normalized growth (S. cerevisiae deletion strains, locus YPR106W, strain ISR1, hits give low values) was 0.868 (active) and the normalized growth (S. cerevisiae deletion strains, locus YPR111W, strain DBF20, hits give low values) was 0.874. For the same compound, the normalized growth (S. cerevisiae deletion strains, strain NNK1, hits give low values) was 0.855 (active) and the normalized growth (S. cerevisiae deletion strains, strain TSCII, hits give low values) was 0.818 (active).
